Assay outcomes (PubChem)
The list is not random: actives were taken first. Their share in the collection is about 3%.
LMP1 NFkB inh: reduces LMP1-driven NF-kappaB luciferase signal; LMP1-induced NF-kappaB luciferase reporter cells, luminescence; inhibition, % at 12.5 µM; 350,000 tested, 0.69% active; AID 504558; in the data active = inhibition above about 41%; inconclusive = no clear call, values can overlap the other calls;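 also: 0% = neutral control wells and 100% = reference inhibitor control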
TROY NFkB inh: inhibitors of TROY-dependent NF-kB signaling; Q293 LMP1-TROYcd NF-kB luciferase reporter, 4 h; inhibition, % at 10 µM; 360,000 tested, 0.98% active; AID 1347056;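 active = compounds whose plate-normalised and pattern-corrected inhibition of the luciferase reporter signal at the single screening dose is 50% or more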
LGR2 antag: Drosophila LGR2 receptor signaling inhibition; AID 720647; 380,000 tested, 0.35% active; HEK293 LGR2, CRE-luciferase, bursicon-stimulated, 4 h; inhibition, % at 9.99 µM;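 active = drop in luminescence signal, shown as inhibition above about 50% in the replicate tests, limit read from the data, passing the limit was not always enough; inconclusive = probably only some replicates passing the limit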;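 also: agonist challenge used bursicon conditioned medium at about half maximal strength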
MITF TRPM1 HTS: activators of MITF-driven TRPM1 promoter activity in SK-MEL-5 cells; SK-MEL-5 TRPM1-promoter luciferase, 24 h; % of positive control, neutral wells = 0; activation, % at 12.5 µM; 300,000 tested, 0.75% active;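 active = mean activation of at least 80% with every replicate also reaching 80%; inconclusive = mean reaches 80% but some replicate falls short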;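 also: 0% = neutral control wells and 100% = parthenolide positive control wells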
TWEAK Fn14 block: inhibitors of TWEAK-Fn14 interaction signaling; TWEAK-stimulated Fn14 reporter cells, luciferase luminescence, 8 h; 360,000 tested, 2% active; inhibition, % at 10 µM; in the data active = inhibition above about 50%
TRPM1 prom inh: reduces MITF-dependent TRPM1 promoter luciferase signal. inhibition, % at 12.5 µM. SK-MEL-5 TRPM1 promoter luciferase, 24 h. 330,000 tested, 0.83% active. AID 488899;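 active = mean inhibition across replicates of 60% or more, whatever share of single replicates reaches that level; inconclusive = some that reach 60%, reason not given; inactive = mean inhibition across replicates below 60%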
Starred values were filed as active, the others as inactive; ? = inconclusive; · = no result shown.

SMILES | LMP1 NFkB inh | TROY NFkB inh | LGR2 antag | MITF TRPM1 HTS | TWEAK Fn14 block | TRPM1 prom inh
N#CC1C=Cc2c(ccc3ccccc23)N1C(=O)c1ccccc1 (centres undefined) | 32.1 | -11.7 | -59.7 | -62.0 | 54.1* | 65.2*
C[C@@H]1CN([C@H](C)CO)S(=O)(=O)c2ccc(C3=CCCCC3)cc2O[C@H]1CN(C)C(=O)C1CCCCC1 | · | · | 5.8 | · | · | ·
CCCCNC1=CC(=O)C(=O)c2ccccc21 | 3.2 | -24.2 | 11.1 | -93.0 | 13.2 | 93.7*
Cc1ccc(-n2ncc3c(N4CCCC(C)C4)ncnc32)c(C)c1 (centres undefined) | -31.6 | 12.9 | -71.4 | · | -1.8 | ·
Cc1ccccc1C(=O)N/N=C/c1ccccn1 | 7.6 | 17.6 | 57.4* | 18.9 | 25.6 | -13.0
COc1ccccc1NC(=O)c1c(C)cc(=O)oc1C | -4.8 | -10.1 | 2.1 | 7.0 | 59.7* | -4.5
O=S(Cc1ccc(Br)cc1)Cc1nnc(SCc2ccc(Cl)cc2)n1-c1ccccc1 (centres undefined) | 12.9 | 31.2 | · | -0.2 | 55.4* | 4.1
O=C(c1ccc(-c2ccccc2Cl)s1)N1CCOCC1 | -24.6 | -57.7 | -36.5 | 91.6* | -29.2 | -93.2
COc1cc(OC)c(S(=O)(=O)N2CCCCC2)cc1S(=O)(=O)N1CCCCC1 | -4.6 | · | · | -7.4 | 82.6* | 9.2
COCCNC(=O)C[C@H]1CC[C@@H]2[C@H](COc3ccc(NC(=O)C4CCOCC4)cc3C(=O)N2C)O1 | · | · | 11.5 | · | · | ·
Nc1cc(-c2ccc(Cl)cc2)nn1-c1ccccc1 | -35.3 | -51.0 | -46.2 | 119.1* | -31.5 | -113.8
CCN(CC)CCCNc1ccc(-c2nnc(-c3ccc(OCC(C)C)cc3)o2)cn1 | 0.4 | -20.8 | 10.9 | -74.8 | -71.5 | 76.7*
COc1ccc(-c2nc(NC(C)=O)sc2-c2ccc(OC)cc2)cc1 | -6.7 | 7.2 | · | -0.6 | 17.4 | 5.4
CC(=O)Nc1ccc2oc(-c3ccccc3Br)nc2c1 | 4.9 | -58.2 | 10.4 | 3.9 | 7.8 | -4.8
COCCCNC(=O)/C=C1\Sc2ccccc2N(Cc2ccccc2F)C1=O | -3.5 | -28.6 | -46.0 | 51.0 | 103.1* | -49.2
Cc1c(C(=O)N2CCOCC2)sc2nc(-c3ccccc3)cn12 | -7.5 | -42.6 | · | · | -3.6 | -34.9
COc1ccc(S(=O)(=O)Nc2ccc3c(c2)C(=O)N([C@@H](C)CO)C[C@@H](C)[C@@H](CN(C)C(=O)NC(C)C)O3)cc1 | · | · | -2.0 | · | · | ·
CCCCC(=O)NC(c1ccc(C(C)C)cc1)c1ccc2cccnc2c1O (centres undefined) | 50.0* | 15.9 | 26.7 | -69.6 | 21.6 | 69.8*
CCOC(=O)C1=C(COC(=O)COc2ccc(C#N)cc2)NC(=O)NC1C (centres undefined) | -0.6 | -0.9 | 7.7 | -1.8 | 90.3* | -0.6
CC(C)C(CCNCc1ccccn1)c1ccc(Cl)cc1 (centres undefined) | -0.8 | -0.3 | 8.0 | -5.5 | 3.1 | 3.0
CO[C@H]1CN(C)C(=O)c2ccc(NC(=O)Nc3cccc(F)c3)cc2OC[C@@H](C)N(C(=O)C2CC2)C[C@H]1C | · | · | 6.0 | · | · | ·
C[C@@H]1CN([C@H](C)CO)C(=O)c2cc(-c3cccc(C#N)c3)cnc2O[C@@H]1CN(C)C(=O)C1CCC1 | · | · | -14.8 | · | · | ·
Cc1ccc2nc(SCC(=O)N3CCOCC3)[nH]c2c1 | -3.4 | -28.1 | -50.0 | 54.7 | 29.1 | -53.8
CCOC(=O)c1c(C)[nH]c(C)c1C(=O)COC(=O)c1ccc([N+](=O)[O-])s1 | -4.1 | -16.9 | 0.2 | -76.4 | -5.5 | 76.5*
O=C(OCC(=O)N1CCN(C(=O)c2ccco2)CC1)c1ccccc1C(=O)c1ccc(Cl)cc1 | 5.0 | -8.2 | · | -6.5 | 6.4 | 10.4
SMILES | LMP1 NFkB inh | TROY NFkB inh | LGR2 antag | MITF TRPM1 HTS | TWEAK Fn14 block | TRPM1 prom inh
Cc1ccc(OCc2cc(C(=O)N3CC4C[C@@H]5CC3C[C@H](C4)C5)no2)cc1C | -21.3 | -35.2 | 1.0 | 109.9* | -16.0 | -109.2
CC(C)(C)c1csc(N/N=C/c2cccnc2)n1 | -16.9 | -14.6 | · | 57.8 | -37.5 | -60.5
Cc1cnc(NC(=O)c2cc3c(s2)CCCC3)s1 | 23.8 | 56.6* | · | -5.5 | 86.5* | 8.0
C[C@@H]1CCCCO[C@@H](CN(C)CC2CCCCC2)[C@H](C)CN([C@@H](C)CO)C(=O)c2cc(NC(=O)Cc3ccccc3)ccc2O1 | · | · | -1.0 | · | · | ·
COCCNc1oc(/C=C/c2ccccc2)nc1C#N | -10.3 | -68.2 | -91.9 | 102.8* | -26.9 | -95.0
O=S(=O)(O)CCS | 7.0 | -3.0 | -7.2 | -2.9 | -13.1 | 0.5
Cc1c(C(=O)N2CCN(c3ccc(F)cc3)CC2)sc2ncnc(N3CCN(c4ccccn4)CC3)c12 | 24.8 | 52.6* | 32.8 | -31.2 | 60.4* | 36.3
O=C(C[C@H]1CC[C@@H]2[C@H](COC[C@H](O)CN2C(=O)Nc2ccc(F)cc2)O1)NC1Cc2ccccc2C1 | · | · | -4.0 | · | · | ·
Brc1ccc(-c2csc(N3CCCCCC3)n2)cc1 | 46.3* | -15.4 | -38.7 | 35.9 | -8.1 | -33.3
COc1c(S(=O)(=O)N2CCCCC2)ccc2c(S(=O)(=O)N3CCCCC3)cccc12 | 5.9 | 43.5 | · | · | 63.7* | 33.1
O=C(c1ccc(Br)c([N+](=O)[O-])c1)N1CCN(Cc2ccccc2)CC1 | -2.0 | 10.8 | 0.4 | -10.7 | 2.9 | 14.5
COc1ccc(C(=O)Nc2ccc3c(c2)OC[C@@H](C)N(C(=O)C2CC2)C[C@@H](C)[C@H](OC)CN(C)C3=O)cc1 | · | · | 7.4 | · | · | ·
C#CCOCCOCCOCCNc1nc(N2CCN(C(=O)CCCCCCCCCCNC(=O)[C@H]([C@@H](C)CC)n3cc(CCCCCN)nn3)CC2)nc(N2CCN(C(=O)CCCCCCCCCCNC(=O)[C@H](CCCCN)n3cc(CCCC(=O)O)nn3)CC2)n1 | 5.9 | 2.3 | · | 9.6 | -24.1 | -5.3
CC(C)(CC(=O)N1CCN(c2ccc(Cl)cc2)CC1)CC1=NS(=O)(=O)c2ccccc2N1 | -68.4 | 39.2 | · | · | 54.4* | 24.9
N/C(=N\OC(=O)Cc1ccccc1[N+](=O)[O-])c1ccccn1 | -7.8 | 6.9 | 11.0 | 2.1 | -18.7 | -3.5
CCCC(=O)Nc1ccc2c(c1)C(=O)N(C)C[C@H](OC)[C@H](C)CN(C)[C@@H](C)CO2 | · | · | 16.6 | · | · | ·
CCOC(=O)c1nnc(-c2ccccc2)nc1Sc1ccccc1Cl | 16.4 | 33.9 | · | -12.8 | 56.7* | 14.8
Cc1cccn2cc(-c3ccc4c(c3)NC(=O)CO4)nc12 | -19.3 | -52.5 | -26.3 | 45.8 | -37.2 | -43.0
Cn1ccc2c(-c3cccc4ccccc34)cc3c(c21)C1CCC3C1 (centres undefined) | · | 77.1* | 10.9 | · | 81.6* | ·
C/C=C/c1cnc2c(c1)C(=O)N([C@@H](C)CO)C[C@H](C)[C@H](CN(C)C(=O)NC1CCCCC1)O2 | · | · | 4.9 | · | · | ·
CCc1ccc(-c2nc(CN3CCC(C(=O)N4CCN(c5ccccc5)CC4)CC3)c(C)o2)cc1 | -12.7 | 26.7 | · | -14.5 | 94.5* | 17.4
CC(C)c1cc2cc3ccc(=O)oc3cc2o1 | -14.6 | -46.4 | -67.6 | 94.2* | -17.9 | -88.7
